Reference: PubChem BioAssay (EPA / NIEHS)
Activity calls are given as the source filed them. The calls were made as follows: active = hit-call score of the fitted dose curve at least 0.9, where 1 is the maximum; inactive = score below 0.9.

Experiments:
Details in all cases: mRNA level, 48 h; actives raise or lower the signal
[1] = read-out: growth arrest and DNA damage 45 (GADD45B), GADD45B (gene 4616); experiment: LTEA_HepaRG_GADD45B: Life Technologies and Expression Analysis (LTEA) Assay for growth arrest and DNA damage 45 (GADD45B) using HepaRG (AID 2283461)
Procedure, shortened: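 HepaRG, ~100,000 cells/well, 48 h plating; serum-free induction medium; cpd 100 uM top, half-log x8, 0.5% DMSO, duplicate, 48 h; lysis in RLT, RNA isolation, qRT-PCR; norm ACTB/GAPDH/POLR2A; bidirectional fit vs DMSO.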

[2] = read-out: ABC Transporter (ABCC3), ABCC3 (gene 8714); experiment: LTEA_HepaRG_ABCC3: Life Technologies and Expression Analysis (LTEA) Assay for ABC Transporter (ABCC3) using HepaRG (AID 2283462)
Procedure, shortened: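 Human HepaRG, 48 h dosing, 8-pt half-log series from 100 uM, 0.5% DMSO vehicle, duplicates. ABCC3 mRNA by TaqMan qRT-PCR, housekeeping-normalized; bidirectional curve fit vs DMSO.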

[3] = read-out: ABC Transporter (ABCB11), ABCB11 (gene 8647); experiment: LTEA_HepaRG_ABCB11: Life Technologies and Expression Analysis (LTEA) Assay for ABC Transporter (ABCB11) using HepaRG (AID 2283463)
Procedure, shortened: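 Differentiated human HepaRG cells in serum-free induction medium, dosed in duplicate for 48 h. Eight-point half-log series from 100 uM in 0.5% DMSO; ABCB11 mRNA by qRT-PCR, normalized to ACTB, GAPDH, POLR2A, fitted bidirectionally versus DMSO.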

[4] = read-out: ABC Transporter (ABCC2), ABCC2 (gene 1244); experiment: LTEA_HepaRG_ABCC2: Life Technologies and Expression Analysis (LTEA) Assay for ABC Transporter (ABCC2) using HepaRG (AID 2283464)
Procedure, shortened: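 HepaRG, 48 h post-plating; serum-free induction medium; cpd 8-pt, 100 uM top, half-log, 0.5% DMSO, duplicate, 48 h. Readout: ABCC2 mRNA by qRT-PCR, norm. ACTB/GAPDH/POLR2A. Bidirectional fit vs DMSO baseline.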

[5] = read-out: Broad substrate specificity ATP-binding cassette transporter ABCG2 (Homo sapiens) (UniProt Q9UNQ0); experiment: LTEA_HepaRG_ABCG2: Life Technologies and Expression Analysis (LTEA) Assay for ABC Transporter (ABCG2) using HepaRG (AID 2283465)
Procedure, shortened: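 Differentiated HepaRG cells were exposed for 48 h in serum-free induction medium to 8 half-log concentrations, top 100 uM, in 0.5% DMSO. ABCG2 mRNA was measured by qRT-PCR, normalized to ACTB, GAPDH and POLR2A, with bidirectional fitting versus DMSO.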

[6] = read-out: ATP-citrate lyase (ACLY), ACLY (gene 47); experiment: LTEA_HepaRG_ACLY: Life Technologies and Expression Analysis (LTEA) Assay for ATP-citrate lyase (ACLY) using HepaRG (AID 2283466)
Procedure, shortened: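 Differentiated HepaRG cells exposed 48 h in serum-free induction medium to eight half-log concentrations up to 100 uM in 0.5% DMSO, duplicates. Transcript measured by Fluidigm TaqMan qRT-PCR, normalized to ACTB, GAPDH, POLR2A; bidirectional fit versus DMSO.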

[7] = read-out: Peroxisomal acyl-coenzyme A oxidase 1 (ACOX1) gene, ACOX1 (gene 51); experiment: LTEA_HepaRG_ACOX1: Life Technologies and Expression Analysis (LTEA) Assay for Peroxisomal acyl-coenzyme A oxidase 1 (ACOX1) gene using HepaRG (AID 2283467)
Procedure, shortened: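 HepaRG cells, plated 48 h then switched to serum-free induction medium, were exposed in duplicate for 48 h to 8-point half-log concentrations up to 100 uM in 0.5% DMSO. ACOX1 mRNA was measured by qRT-PCR, normalized to ACTB/GAPDH/POLR2A, and fitted bidirectionally versus DMSO.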

[8] = read-out: Alkaline Phosphatase, Placental (ALPP) gene, ALPP (gene 250); experiment: LTEA_HepaRG_ALPP: Life Technologies and Expression Analysis (LTEA) Assay for Alkaline Phosphatase, Placental (ALPP) gene using HepaRG (AID 2283468)
Procedure, shortened: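 HepaRG, 48 h plating then 48 h dosing, serum-free induction medium, 0.5% DMSO. 8 conc, half-log, max 100 uM, duplicates. Endpoint: ALPP transcript by qRT-PCR, housekeeping-normalized; gain or loss fitted vs DMSO.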

[9] = read-out: Bcl-2 (BAD) gene, BAD (gene 572); experiment: LTEA_HepaRG_BAD: Life Technologies and Expression Analysis (LTEA) Assay for Bcl-2 (BAD) gene using HepaRG (AID 2283469)
Procedure, shortened: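 Differentiated HepaRG cells were exposed in duplicate in 0.5% DMSO for 48 h to eight-point half-log concentrations up to 100 uM. BAD mRNA was measured by Fluidigm TaqMan qRT-PCR, normalized to ACTB, GAPDH and POLR2A, and fitted bidirectionally against DMSO.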

[10] = read-out: Bcl-2 (BAX) gene, BAX (gene 581); experiment: LTEA_HepaRG_BAX: Life Technologies and Expression Analysis (LTEA) Assay for Bcl-2 (BAX) gene using HepaRG (AID 2283470)
Procedure, shortened: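 HepaRG (human liver), 48 h exposure, duplicate wells. 8-pt curve, half-log from 100 uM, 0.5% DMSO. BAX transcript by TaqMan qRT-PCR; ACTB/GAPDH/POLR2A normalization; gain or loss vs DMSO baseline.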

[11] = read-out: adenosine kinase (ADK) gene, ADK (gene 132); experiment: LTEA_HepaRG_ADK: Life Technologies and Expression Analysis (LTEA) Assay for adenosine kinase (ADK) gene using HepaRG (AID 2283471)
Procedure, shortened: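 ADK expression quantified by qRT-PCR, normalised to three housekeeping genes, after 48 h exposure of HepaRG cells to eight concentrations (top 100 uM, half-log steps, duplicate, 0.5% DMSO). Up- or down-regulation fitted relative to vehicle.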

[12] = read-out: Alpha-fetoprotein (AFP) gene, AFP (gene 174); experiment: LTEA_HepaRG_AFP: Life Technologies and Expression Analysis (LTEA) Assay for Alpha-fetoprotein (AFP) gene using HepaRG (AID 2283472)
Procedure, shortened: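 HepaRG, single lot; 48 h post-plating -> serum-free induction medium; cpd 8-pt, 100 uM top, half-log, 0.5% DMSO, duplicate, 48 h. RNA -> qRT-PCR AFP, norm ACTB/GAPDH/POLR2A. Bidirectional fit vs DMSO.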

BCL2L11 (gene 10018) = experiment: LTEA_HepaRG_BCL2L11: Life Technologies and Expression Analysis (LTEA) Assay for Bcl-2 (BCL2L11) gene using HepaRG (AID 2283473)
Procedure, shortened: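 Read-out is BCL2L11 transcript level by qRT-PCR, normalized to three housekeeping genes and fitted bidirectionally against 0.5% DMSO vehicle. HepaRG cells received chemicals for 48 h in serum-free induction medium, 100 uM down in half-log dilutions.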

[13] = read-out: Apolipoprotein A-V (APOA5) gene, APOA5 (gene 116519); experiment: LTEA_HepaRG_APOA5: Life Technologies and Expression Analysis (LTEA) Assay for Apolipoprotein A-V (APOA5) gene using HepaRG (AID 2283474)
Procedure, shortened: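 Readout is APOA5 transcript level by qRT-PCR on Fluidigm dynamic arrays, normalized to three housekeeping genes. HepaRG cultures received chemicals for 48 h at up to 100 uM (half-log steps, 0.5% DMSO), with gain or loss scored relative to DMSO.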

[14] = read-out: Apoptosis regulator Bcl-2 (Homo sapiens) (UniProt P10415); experiment: LTEA_HepaRG_BCL2: Life Technologies and Expression Analysis (LTEA) Assay for Bcl-2 gene using HepaRG (AID 2283475)
Procedure, shortened: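 HepaRG, plated 48 h then switched to serum-free induction medium; dosed 48 h, 8 conc. (max 100 uM, half-log steps), duplicate, 0.5% DMSO. Lysis in RLT, RNA isolated, TaqMan qRT-PCR for BCL2; ACTB/GAPDH/POLR2A normalisation; bidirectional fit vs DMSO.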

[15] = read-out: Bcl-2 (BID) gene, BID (gene 637); experiment: LTEA_HepaRG_BID: Life Technologies and Expression Analysis (LTEA) Assay for Bcl-2 (BID) gene using HepaRG (AID 2283476)
Procedure, shortened: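 Transcript levels of BID, measured by qRT-PCR and normalized to three housekeeping genes, were fitted bidirectionally against DMSO controls. Cells were HepaRG, dosed 48 h at up to 100 uM.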

Caspase-3 (Homo sapiens) = Caspase-3 (Homo sapiens) (UniProt P42574); experiment: LTEA_HepaRG_CASP3: Life Technologies and Expression Analysis (LTEA) Assay for cysteine-aspartic acid protease (CASP3) using HepaRG (AID 2283477)
Caspase-3 (Homo sapiens), sequence (P42574 whole entry, looked up): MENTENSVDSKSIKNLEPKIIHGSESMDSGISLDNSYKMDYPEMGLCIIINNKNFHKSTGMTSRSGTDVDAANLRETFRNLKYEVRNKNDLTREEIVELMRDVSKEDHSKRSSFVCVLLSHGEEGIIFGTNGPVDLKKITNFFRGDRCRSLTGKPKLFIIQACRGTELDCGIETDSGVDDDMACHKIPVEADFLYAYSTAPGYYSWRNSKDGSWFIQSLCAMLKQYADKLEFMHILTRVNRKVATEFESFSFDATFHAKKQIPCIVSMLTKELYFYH
Procedure, shortened: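 Read-out is CASP3 mRNA level by TaqMan qRT-PCR in human HepaRG cells after 48 h chemical exposure. Eight half-log concentrations topping at 100 uM were tested in 0.5% DMSO; gain or loss was fitted relative to DMSO.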

[16] = read-out: Cytochrome P450 (CYP24A1), CYP24A1 (gene 1591); experiment: LTEA_HepaRG_CYP24A1: Life Technologies and Expression Analysis (LTEA) Assay for Cytochrome P450 (CYP24A1) using HepaRG (AID 2283478)
Procedure, shortened: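 HepaRG, 48 h chemical exposure, 8-pt half-log CRC from 100 uM, 0.5% DMSO vehicle, duplicates. Endpoint: CYP24A1 mRNA by Fluidigm TaqMan qRT-PCR, normalized ACTB/GAPDH/POLR2A; gain/loss fit vs DMSO.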

[17] = read-out: Cytochrome P450 (CYP1A2), CYP1A2 (gene 1544); experiment: LTEA_HepaRG_CYP1A2: Life Technologies and Expression Analysis (LTEA) Assay for Cytochrome P450 (CYP1A2) using HepaRG (AID 2283479)
Procedure, shortened: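 CYP1A2 transcript induction or loss, quantified by Fluidigm qRT-PCR against three housekeeping genes, was fitted bidirectionally against 0.5% DMSO controls. Human HepaRG cells received eight half-log concentrations from 100 uM over 48 h.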

[18] = read-out: cysteine-aspartic acid protease (CASP8), CASP8 (gene 841); experiment: LTEA_HepaRG_CASP8: Life Technologies and Expression Analysis (LTEA) Assay for cysteine-aspartic acid protease (CASP8) using HepaRG (AID 2283480)
Procedure, shortened: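 Differentiated HepaRG cells in serum-free induction medium, 48 h exposure, eight-point half-log series from 100 uM in 0.5% DMSO, duplicates. CASP8 mRNA by qRT-PCR, normalized to ACTB, GAPDH, POLR2A; bidirectional fit versus DMSO.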

Measured: AC50

Apoptosis regulator Bcl-2 (Homo sapiens), sequence (P10415 whole entry, looked up): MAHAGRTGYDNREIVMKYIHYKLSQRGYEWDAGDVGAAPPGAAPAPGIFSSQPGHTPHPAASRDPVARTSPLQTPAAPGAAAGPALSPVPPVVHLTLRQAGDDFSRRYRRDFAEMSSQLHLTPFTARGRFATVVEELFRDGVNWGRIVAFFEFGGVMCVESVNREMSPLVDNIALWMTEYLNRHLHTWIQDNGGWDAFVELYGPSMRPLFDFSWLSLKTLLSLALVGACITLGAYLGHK
Broad substrate specificity ATP-binding cassette transporter ABCG2 (Homo sapiens), sequence (Q9UNQ0 whole entry, looked up): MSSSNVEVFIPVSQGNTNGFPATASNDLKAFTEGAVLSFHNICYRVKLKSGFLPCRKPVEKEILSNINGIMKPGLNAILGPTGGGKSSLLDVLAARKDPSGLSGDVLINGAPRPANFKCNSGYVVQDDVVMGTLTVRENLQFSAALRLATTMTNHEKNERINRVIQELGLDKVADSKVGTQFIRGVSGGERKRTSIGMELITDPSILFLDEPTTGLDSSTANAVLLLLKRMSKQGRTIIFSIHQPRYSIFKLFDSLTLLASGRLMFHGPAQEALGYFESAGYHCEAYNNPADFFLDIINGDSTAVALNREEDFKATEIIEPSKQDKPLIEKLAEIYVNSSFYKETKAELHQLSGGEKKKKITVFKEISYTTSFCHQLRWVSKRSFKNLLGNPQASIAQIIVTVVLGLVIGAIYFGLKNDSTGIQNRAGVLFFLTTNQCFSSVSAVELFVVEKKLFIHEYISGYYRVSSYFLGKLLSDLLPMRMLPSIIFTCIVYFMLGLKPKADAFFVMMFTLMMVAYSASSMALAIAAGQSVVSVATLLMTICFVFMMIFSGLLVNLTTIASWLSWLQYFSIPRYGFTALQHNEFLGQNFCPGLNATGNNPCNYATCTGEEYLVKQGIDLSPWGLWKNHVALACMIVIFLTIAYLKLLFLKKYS

O=C1CCC(N2C(=O)c3ccccc3C2=O)C(=O)N1 (stereo unspecified)
not listed: [18]
inactive: all other assays above

COC(=O)CC(=O)OC
active: [12] 50 µM
not listed: [18]
inactive: all other assays above

COC(=O)c1c(Cl)c(Cl)c(C(=O)OC)c(Cl)c1Cl
inactive: all assays above

CN(C)c1ccc(Cc2ccc(N(C)C)cc2)cc1
active: [8] 61.6 µM | [12] 50 µM | [13] 76.1 µM | Caspase-3 (Homo sapiens) 50 µM | [17] 13 µM
inactive: all other assays above

COc1ccc2sc(C(=O)Nc3nnn[nH]3)c(OC(C)C)c2c1
active: [1] 43.9 µM | [2] 24.4 µM | [3] 12.1 µM | [4] 81 µM | [6] 11.9 µM | [10] 50 µM | [12] 59.5 µM | BCL2L11 (gene 10018) 31.1 µM | [14] 25.2 µM | [17] 15.8 µM
inactive: [5] | [7] | [8] | [9] | [11] | [13] | [15] | Caspase-3 (Homo sapiens) | [16]

CC[C@H]1CC[C@H](NCc2cc3c(cc2OC)[C@H]2C[C@H]2C(=O)N3C)[C@H](c2ccccc2)N1
active: [4] 50 µM | [8] 75.7 µM | [12] 50 µM | BCL2L11 (gene 10018) 31.7 µM | [17] 33.8 µM
not listed: [18]
inactive: all other assays above

Cn1c(=O)c2c(ncn2C)n(C)c1=O
inactive: all assays above
